Only some compounds are listed: those with a hit (about 3% of all), similar ones and a draw of the others.
KDM5B inh – blocks human KDM5B histone demethylase activity. AID 1347165. Potency, µM (highest dose often 57.7 µM), actives largely listed as inhibitors. Q9UGL1. actives 2.6% (n = 220,000). KDM5B demethylase, FDH-coupled NADH fluorescence (FDH is formaldehyde dehydrogenase); also: potency is read from the fitted curve at half-maximal effect; 0% is about no effect; nearly all actives have a fitted effect of over 70% in size
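qHTS format, multiple compound concentrations. Buffer 50 mM HEPES pH 7.5/0.01% Tween-20; 200 nM KDM5BΔAP final; 10 min compound preincubation; substrate-mix levels 12.5 µM peptide, 25 µM α-KG, 0.25 mM NAD⁺; 30 min RT; ΔRFU.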
SNCA viab count – reduces viability of HEK-293 SNCA reporter cells. HEK-293-SNCA-luc viability, GF-AFC fluorescence, 24 h. Potency, µM (top dose mostly 57.1 µM), without a hit: at the highest dose activity change, negative = cytotoxicity, actives largely listed as cytotoxic. actives 0.12% (n = 150,000). AID 1671193;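 also: potency is read from the fitted curve at half-maximal effect; 0% = DMSO-treated cells and -100% = medium-only wells without cells; nearly all actives have a fitted effect of over 30% in size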
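HEK-293-SNCA-luc cells (1500/well) plated 24 h, then exposed 24 h to a dilution series; GF-AFC added 30 min at 37C, fluorescence 405/540 nm; normalised to medium-only and DMSO wells, Hill fit.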
SNCA expr inh – reduces expression of the alpha-synuclein gene. Potency, µM (titrated, usually from 57.2 µM), for inactives: at the top dose activity change, negative = inhibition, actives largely listed as inhibitors. actives 0.17% (n = 140,000). HEK-293 SNCA-luciferase knock-in, luminescence, 24 h;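 also: potency is read from the fitted curve at half-maximal effect; plate controls were DMSO cells for no effect and cell-free wells for full effect; nearly all actives have a fitted effect of over 45% in size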
IP6K1 inh – blocks human inositol hexakisphosphate kinase 1; AID 1645851; activity change, % (series mostly up to about 58 µM); IP6K1 kinase, ADP-Glo luminescence, 2 h; stronger effect = lower value; actives 0.81% (n = 140,000); Q92551; in the data active = activity change below about -25%; also: % is scaled to controls: 0 for no effect and ±100 for the full control effect
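ADP-Glo luminescence measures ADP made by human IP6K1 during a 2 h RT reaction with ATP/IP6 (mix at 1.3 mM/130 uM); top library doses 57.5 and 19.1 uM final.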
IP6K1 inh cnf – human IP6K1 inhibition, confirmatory; actives 13% (n = 1,200); recombinant IP6K1 kinase, ADP-Glo luminescence, 2 h; Potency, µM (highest dose often 49 µM), for inactives: top-dose activity change, negative = inhibition, actives largely listed as inhibitors; shares compounds with IP6K1 inh; AID 1645852; also: potency is read from the fitted curve at half-maximal effect; % is scaled to controls: 0 for no effect and ±100 for the full control effect; nearly all actives have a fitted effect of over 65% in size
* = called active by the depositor; i = inactive; ? = inconclusive; . = no result shown; [ ] = remark or other dose. Unless noted, calls follow the shape of the dose curve; as a rule, active = well fitted curve in the direction sought with a large enough effect; inconclusive = small, poorly fitted or top-dose-only effect, or another doubt; inactive = no such curve, though single readings can be large; an effect the other way counts as inactive or inconclusive.

SMILES | KDM5B inh | SNCA viab count | SNCA expr inh | IP6K1 inh | IP6K1 inh cnf
CN1C(=O)NC(Cc2c[nH]c3c(Cl)cccc23)C1=O (stereo not drawn) | . | . | . | . | 23%
COc1ccc(CN2CCNc3cnc(OCc4cccnc4)cc3C2)cc1O | i | -8%[87.6 µM] | -15%[87.6 µM] | -29* | -3%
CCc1noc(-c2nc(-c3ccc(OC)c(OC)c3)no2)n1 | i | -3% | 23% | 0 | .
CC(C)c1ccc(CN2CCC3(CC2)COCCN3C(=O)OCc2ccccc2)cc1 | i | ? | 1%[87.6 µM] | -2 | .
CCOC(=O)c1ccc(NC(=O)Cc2ccc(-n3c(CC)nc4cccnc43)cc2)cc1 | i | ? | 5% | -45* | ?
CC(=O)c1cccc(Nc2nc(-c3cccc(C)c3)nc3ccccc23)c1 | ? | -5% | 52% | -39* | ?
Cc1nn(-c2ccccc2)c2c1C(C(C)C)N(C1CCN(C(=O)c3ccccc3F)CC1)C2=O (stereo not drawn) | . | . | . | 14 | .
CN1C[C@H](NCc2ccc(F)cc2)CCC[C@@H](C(=O)NC2CC2)CC1=O | i | 6%[87.6 µM] | 5%[87.6 µM] | -26* | ?
N#Cc1cccc(C(=O)c2ccc3c(c2)OCCO3)c1 | i | . | . | . | .
CC(C)Cc1nn2c(=O)cc(COC(=O)c3ccccc3NC(=O)c3ccccc3)nc2s1 | i | 8% | -17% | -28* | -6%
CCc1nc2nc(C)c(NS(=O)(=O)c3ccc(F)c(C)c3)c(=O)n2[nH]1 | i | 7% | 27% | -28* | 9%
COCCCNc1nc(NCc2ccc(C)cc2)c2cnn(C)c2n1 | ? | -11% | -3% | -36* | -8%
Cc1ccc(C)c(NC(=O)C(C)NS(=O)(=O)c2ccc3c(c2)CCN3C(=O)N2CCCC2)c1 (stereo not drawn) | i | . | . | . | .
COc1ccccc1CNC(=O)C1(CCO)CCN(c2ncccn2)C1 (stereo not drawn) | 20µM* | -5% | 1% | 4 | .
O=S(=O)(NC1CCN(c2ccc3nnc(-c4ccccc4)n3n2)CC1)c1cccs1 | . | . | . | -27* | ?
O=C(COc1ccccc1)N(Cc1ccc(-c2ccc(Cl)cc2)o1)C1CCS(=O)(=O)C1 (stereo not drawn) | i | . | . | . | .
c1ccc(-c2ccnc(NCCOc3cccc4cccnc34)n2)nc1 | 20µM* | -29% | 123% | -31* | -14%
Oc1cccc(-c2cc3c(cn2)NCCN(Cc2ccccc2)C3)c1 | ? | 5%[87.6 µM] | 31%[87.6 µM] | -19 | .
Cc1nc(-c2ccccc2OC2CN(C(=O)c3ccoc3)C2)no1 | i | 5% | 42% | -5 | .
Cc1nn(C)c2nc(-c3ccccn3)nc(NCC(c3ccco3)N(C)C)c12 (stereo not drawn) | ? | -12% | 30% | 16 | .
O=C(c1ccc(S(=O)(=O)N2CCCC2)cc1)N1CCN(c2cccc(Cl)c2)CC1 | i | . | . | . | .
Cc1cc(NC(=O)c2cccc(NC(=O)/C=C/CN(C)C)c2)ccc1Nc1nccc(-c2cccnc2)n1 | . | -31% | . | -34* | ?
Cc1[nH]c(/C=C2\C(=O)Nc3ccccc32)c(C)c1CCC(=O)O | . | . | . | . | 9%
OC1CC(c2cc(NCCCn3ccc4ccccc43)ncn2)C1 (stereo not drawn) | i | -5% | 10% | -34* | -3%
N#Cc1ccc(NC(=S)N[C@H]2CO[C@H]3[C@@H]2OC[C@H]3OC(=O)Nc2ccccc2)cc1 | ? | -5%[87.6 µM] | -23%[87.6 µM] | 1 | .
SMILES | KDM5B inh | SNCA viab count | SNCA expr inh | IP6K1 inh | IP6K1 inh cnf
CCCCNC(=O)C1CCN(c2nc3ccccc3nc2C(F)(F)F)CC1 | i | 10% | 6% | -29* | 2%
COc1ccc(Cn2c(=O)c3ccnn3c3ccc(C(=O)NCc4cccnc4)cc32)cc1 | ? | 1% | -9% | 8 | .
COc1ccc(CCNC(=O)CN2C(=O)COc3ccccc32)cc1OC | i | -21% | -1% | -34* | 2%
Cc1cc2cc(-c3c(C)noc3C)nc(Nc3ccccn3)c2o1 | ? | -11%[87.6 µM] | 2%[87.6 µM] | -4 | .
CCOC(=O)c1ccc(NC2SC(=O)N(Cc3cccc(C(=O)O)c3)C2=O)cc1 (stereo not drawn) | i | -15% | 111% | -46* | ?
COc1ccccc1C(=O)Nc1ccc(S(=O)(=O)Nc2nc(C)cc(C)n2)cc1 | ? | -18% | 33% | -29* | ?
COc1ccc(N2CCN(S(=O)(=O)c3ccc(-c4cnc(C5CC5)o4)cc3)CC2)cc1 | i | -8% | -10% | -41* | -7%
O=C(NCCN1CCOCC1)c1ccc2nccn2c1 | . | 1%[87.6 µM] | -1%[87.6 µM] | 17 | .
CCOCCCNC(=O)C(NC(=O)c1cccc(C)c1)C(C)C (stereo not drawn) | i | . | . | . | .
CN1CCC(Nc2nc(Nc3ccc(Oc4ccccc4)cc3)c3c(=O)[nH]cc(Br)c3n2)CC1 | . | ? | . | -41* | ?
CN(Cc1ccccc1)C(=O)c1ccc(S(=O)(=O)Nc2ccccc2)cc1 | . | . | . | . | -9%
CC#C[C@@H](CC(=O)O)c1ccc(OCc2cccc(-c3ccc(C(F)(F)F)cc3)c2)cc1 | . | -11% | . | -28* | ?
CC(=O)N1CCC[C@@]2(CCN(c3ncccn3)C2)C1 | . | -1% | 12% | . | .
NC(N)=Nc1nc(=O)c2ccccc2s1 | i | . | . | . | .
COc1ccc(CC(=O)N2CCC[C@H]2c2nc(-c3ccc(OC)c(OC)c3)no2)cc1Cl | ? | -2% | 38% | 9 | .
CC1(C)CC(=O)C2=C(C1)N(N1CCOCC1)C(N)=C(C#N)C2c1ccccc1Cl (stereo not drawn) | i | . | . | . | .
CCC(CNC(=O)Cn1cnc2c1c(=O)n(C)c(=O)n2C)c1ccccc1 (stereo not drawn) | i | . | . | . | .
Cc1noc([C@@H]2CN(C(=O)CCc3c[nH]c4ccccc34)C[C@H]2CO)n1 | i | -1% | -11% | -9 | .
CC(C)C[C@H](C(=O)O)c1cc(-c2ccc(C(F)(F)F)cc2)cc(-c2ccc(C(F)(F)F)cc2)c1 | . | -34% | . | -30* | ?
O=C(c1cccs1)N1CC[C@@H]2COCCN(Cc3cccnc3)[C@@H]2C1 | i | -13% | 0% | 13 | .
COc1ccc(NC(=O)c2cc3n(n2)CC(c2ccc(Br)cc2)OC3)cc1OC (stereo not drawn) | ? | ? | -28% | 1 | .
Cn1ncc2c(C(=O)NCc3ccccc3Cl)cc(-c3ccccc3F)nc21 | . | . | . | 6 | .
COc1ccc(CNC(=O)C(=O)NCC(c2ccco2)S(=O)(=O)c2ccc(Cl)cc2)cc1 (stereo not drawn) | i | 4% | -5% | -29* | 20%
N#Cc1cccc(CN[C@H]2[C@H](O)[C@H](O)C[C@@H]2c2ccc(N3CCOCC3)nc2)c1 | ? | -14%[87.6 µM] | -7%[87.6 µM] | 4 | .
COc1cc(-c2c(NC(=O)c3ccccc3)oc3ccc(Cl)cc3c2=O)cc(OC)c1OC | i | . | . | . | .

Screening data as filed in PubChem BioAssay.
